Data on six molecules can be found in PubChem BioAssay (EPA / NIEHS).

Read-out in assay [1]: Interleukin-6 (IL6), IL6 (gene 3569)
Description: BSK_CASM3C_IL6: BioMAP Diversity Plus: CASM3C Assay for Interleukin-6 (IL6) Biomarker Activity for (AID 2283040). Particulars: primary human coronary artery smooth muscle cells; actives raise or lower the signal.

Read-out in assay [2]: Tissue plasminogen activator (tPA), PLAT (gene 5327)
Put plainly: BSK_BE3C_tPA: BioMAP Diversity Plus: BE3C Assay for Tissue plasminogen activator (tPA) Biomarker Activity (AID 2283041).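 Note: tPA level quantified by ELISA one day after compound addition.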 Particulars: primary human bronchial epithelial cells; actives raise or lower the signal. Summed up: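 tPA measured by ELISA 24 h after dosing human primary bronchial epithelial cells (BE3C system). Changes in either direction were fitted against DMSO. Parallel cultures were stained with SRB to flag overt cytotoxicity.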

Read-out in assay [3]: Interleukin-8 (IL8), CXCL8 (gene 3576)
Description: BSK_CASM3C_IL8: BioMAP Diversity Plus: CASM3C Assay for Interleukin-8 (IL8) Biomarker Activity (AID 2283042).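 Note: IL-8 protein level quantified by ELISA.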 To be noted: primary human coronary artery smooth muscle cells; actives raise or lower the signal.

Read-out in assay [4]: Human Leukocyte Antigen - DR isotype (HLADR), HLA-DRA (gene 3122)
Put plainly: BSK_CASM3C_HLADR: BioMAP Diversity Plus: CASM3C Assay for Human Leukocyte Antigen - DR isotype (HLADR) Biomarker Activity (AID 2283043).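 Note: cell-surface HLA-DR protein level quantified by ELISA.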 Particulars: primary human coronary artery smooth muscle cells; actives raise or lower the signal.

Read-out in assay [5]: Macrophage colony-stimulating factor (MCSF), CSF1 (gene 1435)
Description: BSK_CASM3C_MCSF: BioMAP Diversity Plus: CASM3C Assay for Macrophage colony-stimulating factor (MCSF) Biomarker Activity (AID 2283044).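 Note: M-CSF protein amount quantified by ELISA after 24 h exposure.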 To be noted: primary human coronary artery smooth muscle cells; actives raise or lower the signal.

Read-out in assay [6]: Low-density lipoprotein receptor (LDLR), LDLR (gene 3949)
Description: BSK_CASM3C_LDLR: BioMAP Diversity Plus: CASM3C Assay for Low-density lipoprotein receptor (LDLR) Biomarker Activity (AID 2283045).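 Note: LDLR protein level on the cell surface quantified by ELISA.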 Particulars: primary human coronary artery smooth muscle cells; actives raise or lower the signal.

Read-out in assay [7]: Monocyte Chemoattractant Protein-1 (MCP1), CCL2 (gene 6347)
Description: BSK_CASM3C_MCP1: BioMAP Diversity Plus: CASM3C Assay for Monocyte Chemoattractant Protein-1 (MCP1) Biomarker Activity (AID 2283046).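 Note: MCP-1 level quantified by ELISA 24 h after dosing.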 Particulars: primary human coronary artery smooth muscle cells; actives raise or lower the signal.

The nature of assay [8]: BSK_CASM3C_Proliferation: Cell Proliferation Assessment in the BioMAP Diversity Plus: CASM3C Assay (AID 2283047).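 Note: sulforhodamine B total protein stain as relative cell number at 560 nm; sub-confluent cells exposed 48 h before staining; fitted both ways against DMSO so gain or loss of cell number.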 Particulars: primary human coronary artery smooth muscle cells.
Read-out in assay [9]: Monokine induced gamma interferon (MIG), CXCL9 (gene 4283)
Description: BSK_CASM3C_MIG: BioMAP Diversity Plus: CASM3C Assay for Monokine induced gamma interferon (MIG) Biomarker Activity (AID 2283048).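 Note: MIG protein level measured by ELISA.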 To be noted: primary human coronary artery smooth muscle cells; actives raise or lower the signal.

Read-out in assay [10]: serum amyloid A (SAA), SAA1 (gene 6288)
Put plainly: BSK_CASM3C_SAA: BioMAP Diversity Plus: CASM3C Assay for serum amyloid A (SAA) Biomarker Activity (AID 2283049).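 Note: SAA protein level quantified by ELISA.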 Particulars: primary human coronary artery smooth muscle cells; actives raise or lower the signal.

Assay [11] is described as follows: BSK_CASM3C_SRB: Viability Assessment in the BioMAP Diversity Plus: CASM3C Assay (AID 2283050).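 Note: total protein by SRB staining as cytotoxicity measure in parallel cultures; cells exposed to compound for 24 h.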 To be noted: primary human coronary artery smooth muscle cells.
Read-out in assay [12]: Thrombomodulin, THBD (gene 7056)
Description: BSK_CASM3C_Thrombomodulin: BioMAP Diversity Plus: CASM3C Assay for Thrombomodulin Biomarker Activity (AID 2283051).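 Note: thrombomodulin protein level measured by ELISA 24 h after dosing.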 To be noted: primary human coronary artery smooth muscle cells; actives raise or lower the signal.

Read-out in assay [13]: Tissue Factor, F3 (gene 2152)
Put plainly: BSK_CASM3C_TissueFactor: BioMAP Diversity Plus: CASM3C Assay for Tissue Factor Biomarker Activity (AID 2283052).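 Note: cell surface tissue factor protein level read by ELISA.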 To be noted: primary human coronary artery smooth muscle cells; actives raise or lower the signal.

Read-out in assay [14]: Interferon-gamma inducible Protein 10 (IP10), CXCL10 (gene 3627)
Description: BSK_hDFCGF_IP10: BioMAP Diversity Plus: hDFCGF Assay for Interferon-gamma inducible Protein 10 (IP10) Biomarker Activity (AID 2283053). To be noted: primary human foreskin fibroblasts; actives raise or lower the signal. Summed up:
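ELISA quantification of IP-10 after a 24 h chemical exposure of human dermal foreskin fibroblast primary cultures. Both increases and decreases versus DMSO fitted.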

Read-out in assay [15]: Urokinase-type plasminogen activator receptor (uPAR), PLAUR (gene 5329)
Put plainly: BSK_CASM3C_uPAR: BioMAP Diversity Plus: CASM3C Assay for Urokinase-type plasminogen activator receptor (uPAR) Biomarker Activity (AID 2283054).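 Note: cell-surface uPAR protein level quantified by ELISA.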 Particulars: primary human coronary artery smooth muscle cells; actives raise or lower the signal.

Read-out in assay [16]: Vascular cell adhesion molecule 1 (VCAM1), VCAM1 (gene 7412)
Description: BSK_CASM3C_VCAM1: BioMAP Diversity Plus: CASM3C Assay for Vascular cell adhesion molecule 1 (VCAM1) Biomarker Activity (AID 2283055).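 Note: VCAM-1 protein level quantified by ELISA on the cells.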 Particulars: primary human coronary artery smooth muscle cells; actives raise or lower the signal.

Read-out in assay [17]: Collagen III, COL3A1 (gene 1281)
Description: BSK_hDFCGF_CollagenIII: BioMAP Diversity Plus: hDFCGF Assay for Collagen III Biomarker Activity (AID 2283056). To be noted: primary human foreskin fibroblasts; actives raise or lower the signal. An outline of the steps:
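Human foreskin primary fibroblasts were exposed to test chemicals for 24 h, after which collagen III was quantified by ELISA. Activity was fitted bidirectionally against DMSO as negative control and baseline.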

Read-out in assay [18]: Epidermal growth factor receptor (EGFR), EGFR (gene 1956)
Description: BSK_hDFCGF_EGFR: BioMAP Diversity Plus: hDFCGF Assay for Epidermal growth factor receptor (EGFR) Biomarker Activity (AID 2283057). Particulars: primary human foreskin fibroblasts; actives raise or lower the signal. Summed up:
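EGFR levels by ELISA in human dermal fibroblast cultures, 24 h post-treatment, fitted bidirectionally versus DMSO. Parallel wells stained with sulforhodamine B to detect overt cytotoxicity.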

Read-out in assay [19]: Interleukin-8 (IL8), CXCL8 (gene 3576)
Description: BSK_hDFCGF_IL8: BioMAP Diversity Plus: hDFCGF Assay for Interleukin-8 (IL8) Biomarker Activity (AID 2283058). Particulars: primary human foreskin fibroblasts; actives raise or lower the signal. Summed up: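 hDFCGF human dermal fibroblasts; 24 h chemical exposure; IL-8 by ELISA; bidirectional curve fit vs DMSO baseline; gain or loss of signal scored.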

The nature of assay [20]: BSK_hDFCGF_Proliferation: Cell Proliferation Assessment in the BioMAP Diversity Plus: hDFCGF Assay (AID 2283059).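 Note: curves fitted for both rise and fall of signal versus DMSO baseline.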 To be noted: primary human foreskin fibroblasts. Summed up: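 Steps: dose primary human dermal fibroblasts (foreskin); […] fix in 10% TCA; stain with 0.1% SRB; read 560 nm; fit gain or loss of signal against DMSO.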

Activity calls are given as the source filed them. Rule for the calls: active = hit-call score of the fitted dose curve at least 0.9, where 1 is the maximum; inactive = score below 0.9.

With `CC(C)[N+](C)(CCOC(=O)C1c2ccccc2Oc2ccccc21)C(C)C`, the result in [1], in assay [2], in assay [3], in [4], in assay [5] and in assay [6] was inactive. Further, the outcome in assay [7], in assay [8], in [9], in [10], in assay [11] and in assay [12] was inactive. The result in [13], in assay [14], in [15], in assay [16], in [17] and in assay [18] was inactive. Moreover, the outcome in assay [19] was inactive. In addition, the AC50 (commonly the concentration at which the activity in the assay is half-maximal) in assay [20] was 0.471 µM (active).

As for `C=CC(=O)OCCCCCCOC(=O)C=C`, the AC50 was 14.2 µM (active) in [1]; 10.1 µM (active) in assay [3]; 10.5 µM (active) in assay [4]; 18 µM (active) in [5]; 20 µM (active) in assay [6]; 34 µM (active) in [7]. The AC50 was 20 µM (active) in assay [8]; 23.3 µM (active) in assay [9]; 20 µM (active) in assay [11]; 1.43 µM (active) in assay [13]; 2.12 µM (active) in assay [14]; 29.4 µM (active) in assay [15]. The AC50 was 10.8 µM (active) in [16], 7.72 µM (active) in assay [17], 20 µM (active) in assay [19] and 1.72 µM (active) in [20]. For the same molecule, the result in assay [2], in assay [10], in assay [12] and in assay [18] was inactive.

As to `Clc1cc(Cl)c(Cl)c(Cl)c1Cl`, the result in assay [1], in assay [2], in [3], in assay [4], in [5] and in assay [6] was inactive. Moreover, the result in assay [7], in [8], in assay [9], in [10], in assay [11] and in assay [12] was inactive. For the same molecule, the outcome in assay [13], in assay [14], in assay [15], in assay [16], in assay [17] and in assay [18] was inactive. The outcome in assay [19] and in [20] was inactive.

`O=C(Oc1ccccc1)c1ccccc1C(=O)Oc1ccccc1`: the outcome in assay [1], in assay [2], in assay [3], in [4], in assay [5] and in assay [6] was inactive. Besides, the outcome in assay [7], in assay [8], in assay [9], in assay [10], in assay [11] and in assay [12] was inactive. The result in assay [13], in assay [14], in assay [15], in assay [16], in [18] and in assay [19] was inactive. The AC50 in [17] was 11.5 µM (active); in assay [20] it was 24 µM (active).

Take `CC(Cl)COP(=O)(OCC(C)Cl)OCC(C)Cl` (stereo not given): the outcome in assay [1], in [2], in [3], in [4], in assay [5] and in assay [6] was inactive. For the same molecule, the result in [7], in [9], in assay [10], in assay [11], in assay [12] and in assay [13] was inactive. Further, the outcome in assay [14], in [15], in assay [16], in assay [17], in assay [18] and in assay [19] was inactive. Besides, the outcome in assay [20] was inactive. For the same molecule, the AC50 in [8] is 0.159 µM (active).

In the case of `Cc1c(O)cccc1O`, the outcome in assay [1], in assay [2], in assay [3], in assay [4], in assay [5] and in assay [6] was inactive. Also, the outcome in [7], in [8], in assay [9], in assay [10], in [11] and in [12] was inactive. Also, the result in [13], in [14], in assay [15], in assay [16], in assay [17] and in assay [18] was inactive. Further, the result in assay [19] and in assay [20] was inactive.
